From PubChem BioAssay AID1611 (NINDS Approved Drug Screening Program, 2009) come the findings set out here.

The experiment can be described thus: HSE-luciferase reporter activators – cell-based (AID 1611). The settings on record: human cells, HSE-luciferase heat shock reporter; stronger effect = higher value.
`CN(C)C(=O)C(CCN1CCC(O)(c2ccc(Cl)cc2)CC1)(c1ccccc1)c1ccccc1`: the fold change worked out at 1.52.

In the case of `CO[C@@H]1[C@@H](O[C@@H]2O[C@H](C)[C@@H](O[C@H]3C[C@@](C)(O)[C@H](O)[C@H](C)O3)[C@H](N(C)C)[C@H]2O)[C@@H](CC=O)C[C@@H](C)[C@@H](O[C@H]2CC[C@H](N(C)C)[C@@H](C)O2)/C=C/C=C/C[C@H](C)OC(=O)C[C@H]1O`, the fold change was determined as 62.6.

For `O=C1c2c(O)cccc2Cc2cccc(O)c21`, the fold change turned out to be 0.93.

On to `CN1C2CC(OC(=O)[C@H](CO)c3ccccc3)C[C@H]1[C@H]1OC21` (stereo partly drawn), for which the fold change amounted to 1.34.

As for `CO/N=C(/C(=O)NC1C(=O)N2C(C(=O)O)=C(COC(N)=O)CSC12)c1ccco1` (stereo not drawn), the fold change was 1.

Regarding `CC(C)NNC(=O)c1ccncc1`, the fold change was found to be 1.02.

As to `Nc1ncnc2c1ncn2[C@@H]1O[C@H](CO)[C@@H](O)[C@@H]1O`, the fold change is 1.52.

`Cc1ccc(C(=O)c2ccc(CC(=O)O)n2C)cc1`: the fold change was 279.

With `CN(C)C(=O)Oc1ccc[n+](C)c1`, the fold change amounted to 1.31.

Consider `CCN1CCCC(OC(=O)C(c2ccccc2)c2ccccc2)C1` (stereo not drawn), for which the fold change was found to be 0.74.

For the molecule `C1CNCCN1`, the fold change amounted to 1.04.

Turning to `O=C(O)c1ccccc1O`, the fold change is 0.73.

For the molecule `O=C1C(CCS(=O)c2ccccc2)C(=O)N(c2ccccc2)N1c1ccccc1` (stereo not drawn), the fold change turned out to be 0.91.

Consider `CN(C)C(=O)Oc1cccc([N+](C)(C)C)c1`, for which the fold change amounted to 1.23.

Regarding `CCCc1ncc(C[n+]2ccccc2C)c(N)n1`, the fold change was found to be 1.19.

In the case of `COC1=CC(=O)C[C@@H](C)[C@]12Oc1c(Cl)c(OC)cc(OC)c1C2=O`, the fold change was found to be 0.94.

`CCN(CC)C(=O)c1cccc(C)c1`: the fold change was determined as 0.91.

For the molecule `CCCCCCOc1ccccc1C(N)=O`, the fold change worked out at 0.59.
